Here are results for 38 molecules from PubChem BioAssay (NCI).

This is part of a sample that, as a whole, favours compounds with a hit. Of some 83,000 tested, about 20% had one in any assay.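 Interpretation: 100, growth as untreated; towards 0, rising growth inhibition; 0, no net growth; 0 to -100, cell death. Compounds scoring below 10 were considered active.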 Activity calls are given as the source filed them.

The first experiment has as its system SF-268 CNS. Nature of the experiment: NCI-60 one-dose screen, 48 h (100 = growth as untreated, 0 = no growth, -100 = all killed). Conditions: 10 µM unless noted.
On to `N=C(N)c1ccc(S(N)(=O)=O)cc1`, for which the growth is 96.1% (inactive). As to `C=C(C)[C@@H]1CC[C@]2(C(=O)OC)CC[C@]3(C)[C@H](CC[C@@H]4[C@@](C)(CC/C(N)=N/O)[C@H](C(=C)C)CC[C@]43C)[C@@H]12`, the growth was 96.6% (inactive).

`COc1ccc(-c2nc3c(c(C)nn3-c3ccc(F)cc3)c(=O)[nH]2)cc1`: the growth is 78.9% (inactive). Same read-out and setting: the result for `CC1(C)C(=O)/C(=C\c2ccco2)C[C@]2(C)[C@H]3CC[C@@H]4[C@@H](C(=O)/C=C/c5ccco5)CC[C@@]4(C)[C@]3(C)CC[C@@H]12` reads 78.7% (inactive); that for `CC1(C)CC[C@]2(C(=O)Nc3ccccn3)CC[C@]3(C)C(=CC[C@@H]4[C@@]5(C)C/C(=C/c6ccncc6)C(=O)C(C)(C)[C@@H]5CC[C@]43C)[C@@H]2C1`, 72.5% (inactive). For the molecule `Cc1csc(-c2ccc3c(c2)COC3(CCCN(C)C)c2ccc(F)cc2)c1` (configuration not stated), the growth was 57.2% (inactive).

On to `Cc1nc([P+](c2ccccc2)(c2ccccc2)c2ccccc2)c(Sc2sc(-c3ccccc3)nc2[P+](c2ccccc2)(c2ccccc2)c2ccccc2)o1`, for which the growth is 18.2% (inactive). As to `O=C(O[C@@H]1Cc2c(O)cc(O)cc2O[C@@H]1c1cc(O)c(O)c(O)c1)c1cc(O)c2c(c1)OCO2`, the growth is 97% (inactive). The same measure, in the same setting: the result for `Fc1ccc2c(c1)c(-c1nc(-c3c[nH]c4ncccc34)cs1)cn2CCCN1CCCCC1` reads 66.6% (inactive). Regarding `O=P(O)(c1ccccc1)c1ccccc1I`, the growth is 99.8% (inactive). As to `COc1ccc(/C=C(\C#N)c2cc3ccccc3n2S(C)(=O)=O)cc1`, the growth was 88% (inactive). Take `CN1CCN(CCOc2ccc(-c3cnc4c(-c5cccc(F)c5)cnn4c3)cc2)CC1`: the growth was 80.4% (inactive). With `Cc1ccc2oc(=O)cc(-c3sc(N4CCCCC4)nc3-c3ccccc3)c2c1`, the growth was 87.9% (inactive). On to `Cc1ccnc2c(OCc3ccccc3)cccc12`, for which the growth was 92.5% (inactive). In the case of `N#CC1=C(N)Oc2ccc3ccccc3c2C1c1ccccc1` (configuration not stated), the growth is 52.2% (inactive). Take `CN(C)CCCCC(C(=O)CBr)(c1ccccc1)c1ccccc1`: the growth is 48.7% (inactive). As for `CC(=O)O[C@H]1CC[C@]2(C)[C@H]3CC=C4[C@@H]5[C@H](C)[C@@H](C)CC[C@]5(C(=O)NCCNCCNCCN)CC[C@@]4(C)[C@]3(C)CC[C@H]2C1(C)C`, the growth is 84.1% (inactive). As for `Cc1ccc(S(=O)(=O)Nc2ccc(-c3cc(-c4cccc(F)c4)c(C#N)c(N)n3)cc2)cc1`, the growth is 47% (inactive). For the molecule `O=C1/C(=C\c2ccc(Br)o2)SC(=S)N1CCc1ccc(O)cc1`, the growth was 96% (inactive). `CN(C)c1ccc(-c2ccc(-c3ccc(C(=N)N)c(F)c3)s2)cc1`: the growth is -56.9% (active). On the same count and under the same terms, the result for `Cc1ccc(S(=O)(=O)Nc2ccc(-c3cc(-c4cccc(F)c4)c(C#N)c(=O)[nH]3)cc2)cc1` reads 74.2% (inactive); that for `O=C1CN(c2ccccc2)C(=O)C1C(=O)Nc1ccc(Cl)c(Cl)c1` (configuration not stated), 31.2% [100 µM] (inactive); that for `CN(C)CCCC1(c2ccc(F)cc2)OCc2cc(-c3ccc(C(F)(F)F)nc3)ccc21` (configuration not stated), 73.7% (inactive). Turning to `Fc1ccc(Nc2nnc(-c3ccc(Cl)cc3)o2)cc1`, the growth was 99.3% (inactive). Turning to `C=C(C)[C@@H]1CC[C@]2(/C=N/Nc3ccncc3)CC[C@]3(C)[C@H](CC[C@@H]4[C@@]5(C)CCCNC(C)(C)[C@@H]5CC[C@]43C)[C@@H]12`, the growth is 97.2% (inactive). Still for that read-out and setting: the value for `O=C1c2ccccc2NC(c2cn(-c3ccccc3)nc2-c2cccs2)N1Cc1ccccc1` (configuration not stated) was 78.9% (inactive); that for `Cc1cccc(C)c1NCc1nc(-c2ccccc2)n[nH]1` was 101% (inactive); that for `NC(N)=N/N=C/c1ccc(-c2ccc(-c3ccc(Cl)cn3)s2)cc1` was 88.2% (inactive). Consider `CCOC(=O)C1OC1(c1ccccc1)c1ccccc1` (configuration not stated), for which the growth was 94.2% (inactive).

A further experiment deals with SF-295 CNS. Described as above. To be noted: 10 µM unless noted.
As to `CC(=O)c1c(C)[nH]c(-c2nc3ccc(N4CCN(C)CC4)cc3[nH]2)c1-c1ccc(N(C)C)cc1`, the growth is 43.2% (inactive).

Turning to `CC(=O)c1c(C)[nH]c(-c2nc3ccc(N4CCN(C)CC4)cc3[nH]2)c1-c1ccc(OCC2CCOCC2)cc1`, the growth is 43.3% (inactive). Turning to `CC/C=C\C[C@H]1CC=C2C(=O)C=C[C@@H]2CC=CCCCC(=O)O[C@@H](CCCCC)CC=C2C(=O)C=C[C@@H]2CC=CCCCC(=O)O[C@@H](CCCCC)CC=C2C(=O)C=C[C@@H]2CC=CCCCC(=O)O[C@@H](CCCCC)CC=C2C(=O)C=C[C@@H]2CC=CCCCC(=O)O1`, the growth is 53.7% [7.9 µM] (inactive). On to `O=C1c2cccc3cccc(c23)C(=O)N1CC#Cc1ccc2c3c(cccc13)C(=O)N(CCN1CCNCC1)C2=O`, for which the growth is 94.1% (inactive).

As for `COc1ccc(NC(=O)c2ccc3c(c2)nc(-c2cc4ccccc4[nH]c2=O)n3-c2cc(C(C)(C)C)[nH]n2)cc1`, the growth is 89.9% (inactive). Take `CC(=O)NC1=C(C#N)C(c2ccccc2Cl)c2c(ccc3ccccc23)O1` (configuration not stated): the growth is 25.7% (inactive). The same measure, in the same setting: the result for `CC(C)(C)c1[nH]nc2c1C(c1cc3ccccc3[nH]c1=O)Nc1cc(C(=O)OCc3ccccc3)ccc1N2` (configuration not stated) reads 30.3% (inactive). Regarding `CC1(C)C=CC[C@]2(C)[C@H]3CC[C@@H]4[C@H]5[C@H](C(=O)/C=C/c6cccnc6)CC[C@]5(CO)CC[C@@]4(C)[C@]3(C)CC[C@@H]12`, the growth was -91.4% (active).

With `CC1(C)[C@@H](O)CC[C@]2(C)[C@H]3CC[C@@H]4[C@H]5[C@H](C(=O)/C=C/c6ccc(C(F)(F)F)cc6)CC[C@]5(CO)CC[C@@]4(C)[C@]3(C)CC[C@@H]12`, the growth was 72.1% (inactive).

In the case of `N=C(N)c1ccc(S(N)(=O)=O)cc1`, the growth is 98.8% (inactive).

Regarding `C=C(C)[C@@H]1CC[C@]2(C(=O)OC)CC[C@]3(C)[C@H](CC[C@@H]4[C@@](C)(CC/C(N)=N/O)[C@H](C(=C)C)CC[C@]43C)[C@@H]12`, the growth is 96.4% (inactive). For `COc1ccc(-c2nc3c(c(C)nn3-c3ccc(F)cc3)c(=O)[nH]2)cc1`, the growth is 68.1% (inactive). With `CC1(C)C(=O)/C(=C\c2ccco2)C[C@]2(C)[C@H]3CC[C@@H]4[C@@H](C(=O)/C=C/c5ccco5)CC[C@@]4(C)[C@]3(C)CC[C@@H]12`, the growth is 100% (inactive). As for `CC1(C)CC[C@]2(C(=O)Nc3ccccn3)CC[C@]3(C)C(=CC[C@@H]4[C@@]5(C)C/C(=C/c6ccncc6)C(=O)C(C)(C)[C@@H]5CC[C@]43C)[C@@H]2C1`, the growth was 30.8% (inactive). For `Cc1csc(-c2ccc3c(c2)COC3(CCCN(C)C)c2ccc(F)cc2)c1` (configuration not stated), the growth is 73.7% (inactive).

In the case of `Cc1nc([P+](c2ccccc2)(c2ccccc2)c2ccccc2)c(Sc2sc(-c3ccccc3)nc2[P+](c2ccccc2)(c2ccccc2)c2ccccc2)o1`, the growth is 1.87% (active). For the molecule `O=C(O[C@@H]1Cc2c(O)cc(O)cc2O[C@@H]1c1cc(O)c(O)c(O)c1)c1cc(O)c2c(c1)OCO2`, the growth was 103% (inactive). For `Fc1ccc2c(c1)c(-c1nc(-c3c[nH]c4ncccc34)cs1)cn2CCCN1CCCCC1`, the growth was 93.2% (inactive). As for `O=P(O)(c1ccccc1)c1ccccc1I`, the growth was 93.7% (inactive). As for `COc1ccc(/C=C(\C#N)c2cc3ccccc3n2S(C)(=O)=O)cc1`, the growth was 71.6% (inactive). In the case of `CN1CCN(CCOc2ccc(-c3cnc4c(-c5cccc(F)c5)cnn4c3)cc2)CC1`, the growth was 79.6% (inactive). For `Cc1ccc2oc(=O)cc(-c3sc(N4CCCCC4)nc3-c3ccccc3)c2c1`, the growth was 102% (inactive). In the case of `Cc1ccnc2c(OCc3ccccc3)cccc12`, the growth is 89.9% (inactive).

With `N#CC1=C(N)Oc2ccc3ccccc3c2C1c1ccccc1` (configuration not stated), the growth is 4.96% (active). On to `CN(C)CCCCC(C(=O)CBr)(c1ccccc1)c1ccccc1`, for which the growth was 43.7% (inactive).

Take `CC(=O)O[C@H]1CC[C@]2(C)[C@H]3CC=C4[C@@H]5[C@H](C)[C@@H](C)CC[C@]5(C(=O)NCCNCCNCCN)CC[C@@]4(C)[C@]3(C)CC[C@H]2C1(C)C`: the growth was 101% (inactive). In the case of `Cc1ccc(S(=O)(=O)Nc2ccc(-c3cc(-c4cccc(F)c4)c(C#N)c(N)n3)cc2)cc1`, the growth is 78.9% (inactive).

With `O=C1/C(=C\c2ccc(Br)o2)SC(=S)N1CCc1ccc(O)cc1`, the growth is 94.9% (inactive). Still for that read-out and setting: the value for `CN(C)c1ccc(-c2ccc(-c3ccc(C(=N)N)c(F)c3)s2)cc1` was -88.1% (active); that for `Cc1ccc(S(=O)(=O)Nc2ccc(-c3cc(-c4cccc(F)c4)c(C#N)c(=O)[nH]3)cc2)cc1` was 87.9% (inactive); that for `O=C1CN(c2ccccc2)C(=O)C1C(=O)Nc1ccc(Cl)c(Cl)c1` (configuration not stated) was 0.977% [100 µM] (active). On to `CN(C)CCCC1(c2ccc(F)cc2)OCc2cc(-c3ccc(C(F)(F)F)nc3)ccc21` (configuration not stated), for which the growth is 81.2% (inactive). On to `Fc1ccc(Nc2nnc(-c3ccc(Cl)cc3)o2)cc1`, for which the growth was 102% (inactive).

For `C=C(C)[C@@H]1CC[C@]2(/C=N/Nc3ccncc3)CC[C@]3(C)[C@H](CC[C@@H]4[C@@]5(C)CCCNC(C)(C)[C@@H]5CC[C@]43C)[C@@H]12`, the growth was 99.1% (inactive). `O=C1c2ccccc2NC(c2cn(-c3ccccc3)nc2-c2cccs2)N1Cc1ccccc1` (configuration not stated): the growth is 80% (inactive). As to `Cc1cccc(C)c1NCc1nc(-c2ccccc2)n[nH]1`, the growth was 98.1% (inactive).

Turning to `NC(N)=N/N=C/c1ccc(-c2ccc(-c3ccc(Cl)cn3)s2)cc1`, the growth was 102% (inactive). Same read-out and setting: the value for `CCOC(=O)C1OC1(c1ccccc1)c1ccccc1` (configuration not stated) was 113% (inactive).
